This note sets out measurements from PubChem BioAssay.

Test system in one experiment: not listed separately
Put plainly: probe aNOTCH2 binding on compound microarray – biochemical, small-molecule microarray, 635/667 nm fluorescence, primary screen (AID 1121).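 Also: score merges feature fluorescence read at 667 nm with its signal to noise.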 The following applies: higher = more signal.
Take `COC(=O)C(CC#Cc1ccc2c(c1)[C@]1(C(=O)N2)[C@H](c2ccc(O)cc2)N2[C@H](c3ccccc3)[C@H](c3ccccc3)OC(=O)[C@H]2[C@@H]1C(=O)N1CCc2cc(OC)c(OC)cc2C1)C(=O)OC`: the composite z-score is -0.125. `C=CCNC(=O)[C@@H]1[C@H]2C(=O)O[C@H](c3ccccc3)[C@H](c3ccccc3)N2[C@H](c2ccccc2OCCO)[C@@]12C(=O)N(C(=O)OCCOC)c1ccc(C#CCCO)cc12`: the composite z-score was -0.112. On the same count and under the same terms, the figure for `COc1ccc(CCNC(=O)[C@@]2(Sc3ccc(C)cc3)CC(=O)N(Cc3cc(C(F)(F)F)cc(C(F)(F)F)c3)[C@@H]2c2ccc(CO)cc2)cc1` is 0.118; for `Cc1ccccc1C(O)C1C=CC2C(=O)N(c3ccccc3)C(=O)C2N1Nc1ccccc1F` (stereo unspecified) it is 0.161. `NCCCC[C@@H]1NC(=O)[C@H]2C[C@@H](C(=O)NCc3ccc(F)cc3)[C@@H](c3cccc(OCCO)c3)N2C1=O` showed a composite z-score of -0.0995.

The molecule `Cc1c(NC(=O)/C(C#N)=C/c2ccc(Cl)cc2)c(=O)n(-c2ccccc2)n1C` had a composite z-score of -0.145. Still for that read-out and setting: the figure for `[N-]=[N+]=NCc1ccccc1C[C@]1(C(=O)N2CCOCC2)N=C(c2ccc(OCCCO)cc2)O[C@H]1c1ccccc1CN=[N+]=[N-]` is 0.502.

Molecule `CCC(CC)C(O)C1C=CC2C(=O)N(C)C(=O)C2N1N1CCCCC1` (stereo unspecified) showed a composite z-score of 0.0477. Still for that read-out and setting: in the case of `COCCOC(=O)N1C(=O)[C@@]2(c3cc(C#Cc4ccc(OC)cc4)ccc31)[C@H](c1ccc(OCCO)cc1)N1[C@H](c3ccccc3)[C@H](c3ccccc3)OC(=O)[C@H]1[C@@H]2C(=O)N1CCCCCCC1` it was 0.177.

A further experiment concerns the target Carbonic anhydrase 2 (Homo sapiens) (UniProt P00918). Put plainly: compounds binding carbonic anhydrase 2 – biochemical, small-molecule microarray, Alexa647-labelled CAII, profiling panel (AID 1122). The following applies: CAII-A647 binding fluorescence, higher = more signal.
Molecule `NC(=O)NCC#Cc1ccc2c(c1)[C@]1(C(=O)N2)[C@H](C(=O)N2CCCCCCC2)[C@H]2C(=O)O[C@H](c3ccccc3)[C@H](c3ccccc3)N2[C@@H]1c1ccc(O)cc1` showed a composite z-score of 0.341. The same measure, in the same setting: the figure for `COCCOC(=O)N1C(=O)[C@@]2(c3cc(C#CC4=CCCCC4)ccc31)[C@H](C(=O)N1CCN(c3ncccn3)CC1)[C@H]1C(=O)O[C@H](c3ccccc3)[C@H](c3ccccc3)N1[C@@H]2c1ccccc1OCCO` is 0.169; for `COCCOC(=O)N1C(=O)[C@@]2(c3cc(C#CC4(O)CCCCCC4)ccc31)[C@H](c1ccccc1OCCO)N1[C@H](c3ccccc3)[C@H](c3ccccc3)OC(=O)[C@H]1[C@@H]2C(=O)N1CCCCCCC1` it is 0.497. The same measure, in the same setting: in the case of `CCCCC=C[C@@H](NC(=O)c1ccc(C(F)(F)F)cc1)c1ccccc1` it was -0.273; in that of `C=CCC(OC(C)=O)[C@@H]1[C@@H](N(Cc2ccc(-c3ccccc3)cc2)C(=O)c2ccc(C)cc2)c2cc(OCCCO)ccc2N1C(=O)c1ccc2ccccc2c1` (stereo partly specified), -0.104. `CCCCC(=C=CC[C@@H](O)c1cccc(OCCO)c1)CCO` yielded a composite z-score of 0.34.

As for `CCOC(=O)C[C@H]1[C@H](OC(=O)Cc2ccc3c(c2)OCO3)[C@@H](NC(=O)c2ccccc2)c2cc(OCCCO)ccc2N1C(=O)Cc1ccc(OC)cc1`, the composite z-score was 0.544. The same measure, in the same setting: in the case of `CCCCN1CC=CC23O[C@@H]4C=CCOC(=O)[C@@H]4[C@H]2C(=O)N(C(CO)C(C)C)[C@@H]3C1=O` (stereo partly specified) it was 0.321. Same read-out and setting: the figure for `COC(=O)[C@@]1(Cc2ccc(OC)cc2)[C@@H]2[C@@H](CC(=O)[C@H]2CC(=O)C(=O)N2CCCC2)CN1C(=O)c1ccccc1` is 0.856; for `COC(=O)c1c(CC[C@@H](CO)NC(=O)N[C@@H](Cc2ccccc2)Cn2cc(-c3cncn3C)nn2)oc(C(C)=O)c1C(=O)OC` it is 0.648. The same measure, in the same setting: in the case of `C=CCC(OC(C)=O)[C@@H]1[C@@H](N(Cc2ccc(-c3cccc(C(F)(F)F)c3)o2)C(=O)c2cccc3ccccc23)c2cc(OCCCO)ccc2N1C(=O)c1ccc2ccccc2n1` (stereo partly specified) it was -0.162.

The molecule `CC(=O)NCCCC[C@@H]1NC(=O)[C@H]2C[C@@H](C(=O)NCCCCCC[N+](C)(C)C)[C@@H](c3ccc(O)cc3)N2C1=O` yielded a composite z-score of 0.676. The same measure, in the same setting: in the case of `N#Cc1ccc(C(O)C2C=CC3C(=O)NC(=O)C3N2Nc2ccccn2)cc1` (stereo unspecified) it was 0.854; in that of `C=CCNC(=O)[C@H]1[C@@H]2C(=O)O[C@@H](c3ccccc3)[C@@H](c3ccccc3)N2[C@@H](c2ccccc2OCCO)[C@]12C(=O)N(C(=O)OCCOC)c1ccccc12`, 0.567; in that of `C=CC[C@]1(C(=O)NCc2ccccc2)COC(c2ccc(OCCCO)cc2)=N1`, 0.84. Same read-out and setting: the figure for `COc1cc2c(cc1O)C(C1CC1)N(Cc1ccc([N+](=O)[O-])o1)CC2` (stereo unspecified) is 0.717. Still for that read-out and setting: the figure for `CCOC(=O)C[C@H]1[C@H](OC(=O)c2ccc(C(=O)c3ccccc3)cc2)[C@@H](NC(=O)c2ccc3ccccc3c2)c2cc(OCCCO)ccc2N1C(=O)c1ccc2ccccc2n1` is 0.342.
